HEK293 tox: Cytotoxic Profiling in HEK 293 Cell Line of Diverse Libraries Using Quantitative High-Throughput Screening | AID 1345083, 2018 | actives 6.6% (n = 94,000) | Potency, µM (highest dose often 115 µM), for the others: at the highest dose activity change, negative = cytotoxicity, hits mostly inhibitors | HEK 293 viability, ATP luminescence (CellTiter-Glo), 48-72 h; also: nearly all actives have a fitted effect of over 60% in size
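qHTS cytotoxicity; HEK 293, 250 cells/well; compound pinned; 48 or 72 hr, 37 degree Celsius, 5% CO2, 95% humidity; CellTiter-Glo, 10 min RT; luminescence (ATP).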
hNpr1 antagonist: Natriuretic polypeptide receptor (hNpr1) antagonism - Primary qHTS. actives 1.6% (n = 76,000). Potency, µM (titrated, usually from 46.3 µM), inactives show top-dose activity change, negative = inhibition, actives largely listed as inhibitors. AID 1347048, 2019. HEK293 hNpr1 GloSensor cGMP, ANP-stimulated luminescence; calls by dose curve; also: nearly all actives have a fitted effect of over 60% in size
Target sequence (P16066 whole entry, looked up): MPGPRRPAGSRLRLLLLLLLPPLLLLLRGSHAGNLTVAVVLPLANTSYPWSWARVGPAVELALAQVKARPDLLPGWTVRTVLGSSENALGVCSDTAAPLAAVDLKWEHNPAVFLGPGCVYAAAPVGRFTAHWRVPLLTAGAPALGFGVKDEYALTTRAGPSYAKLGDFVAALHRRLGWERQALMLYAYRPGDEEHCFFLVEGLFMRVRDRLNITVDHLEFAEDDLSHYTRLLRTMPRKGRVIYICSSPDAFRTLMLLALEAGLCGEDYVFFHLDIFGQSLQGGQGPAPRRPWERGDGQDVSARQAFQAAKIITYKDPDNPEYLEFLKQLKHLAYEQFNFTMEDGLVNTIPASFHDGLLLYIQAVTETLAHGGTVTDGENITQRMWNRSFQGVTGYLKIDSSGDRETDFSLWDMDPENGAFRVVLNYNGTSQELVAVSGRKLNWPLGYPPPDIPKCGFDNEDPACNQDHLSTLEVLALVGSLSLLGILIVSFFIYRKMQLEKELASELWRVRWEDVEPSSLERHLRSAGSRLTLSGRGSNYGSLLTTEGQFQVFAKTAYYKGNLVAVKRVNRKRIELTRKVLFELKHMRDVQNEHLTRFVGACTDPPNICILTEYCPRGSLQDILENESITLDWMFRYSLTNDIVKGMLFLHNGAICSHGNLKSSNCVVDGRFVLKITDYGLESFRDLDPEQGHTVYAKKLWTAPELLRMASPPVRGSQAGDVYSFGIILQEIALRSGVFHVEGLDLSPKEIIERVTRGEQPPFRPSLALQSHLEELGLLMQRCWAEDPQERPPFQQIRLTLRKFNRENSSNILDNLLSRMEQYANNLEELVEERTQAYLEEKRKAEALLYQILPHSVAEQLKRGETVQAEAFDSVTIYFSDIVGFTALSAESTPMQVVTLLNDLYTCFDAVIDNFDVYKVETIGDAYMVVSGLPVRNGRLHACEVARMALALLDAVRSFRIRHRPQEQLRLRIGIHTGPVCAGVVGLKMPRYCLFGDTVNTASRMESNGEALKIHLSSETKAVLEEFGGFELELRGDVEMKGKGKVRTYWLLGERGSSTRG
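Compound pre-incubated 30 min at room temperature on GloSensor-loaded HEK293 cells stably carrying hNpr1 and the pGS-40F cGMP biosensor. Stimulation uses hNppA at 0.1 nM final; luminescence is taken at baseline and 20 min post-agonist.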
SNCA viab count: GF-AFC viability counterscreen for inhibitors of alpha-synuclein gene (SNCA) expression. HEK-293-SNCA-luc viability, GF-AFC fluorescence, 24 h. Potency, µM (series often up to 57.1 µM), for inactives: top-dose activity change, negative = cytotoxicity, hits mostly cytotoxic. actives 0.12% (n = 150,000). AID 1671193, 2021;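 also: 0% = DMSO-treated cells and -100% = medium-only wells without cells; nearly all actives have a fitted effect of over 30% in size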
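HEK-293-SNCA-luc cells (1500/well) plated 24 h, then exposed 24 h to a dilution series; GF-AFC added 30 min at 37C, fluorescence 405/540 nm; normalised to medium-only and DMSO wells, Hill fit.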
Luciferase inh: Firefly luciferase inhibition profiling of diverse chemical library using quantitative high-throughput screening | Potency, µM (titrated, usually from 115 µM), hits mostly inhibitors | actives 2.5% (n = 76,000) | purified P. pyralis luciferase, luminescence, biochemical; also: nearly all actives have a fitted effect of over 65% in size
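Biochemical qHTS: compound (6-point titration) added to 10uM D-luciferin plus 10uM ATP in Tris acetate pH 7.5 buffer with Mg, Tween-20 and BSA, then purified enzyme at 10nM; light output imaged.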
SNCA expr inhib: Primary qHTS assay for inhibitors of alpha-synuclein gene (SNCA) expression; AID 1671194, 2021; actives 0.17% (n = 140,000); Potency, µM (doses to about 57.2 µM), inactives show top-dose activity change, negative = inhibition, hits mostly inhibitors; HEK-293 SNCA-luciferase knock-in, luminescence, 24 h;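 also: plate controls were DMSO cells for no effect and cell-free wells for full effect; nearly all actives have a fitted effect of over 45% in size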
3T3 cytotox: Cytotoxic Profiling in NIH 3T3 Cell Line of Diverse Libraries Using Quantitative High-Throughput Screening; NIH 3T3 viability, CellTiter-Glo ATP luminescence, 48-72 h; Potency, µM (series often up to 96.7 µM), inactives show top-dose activity change, negative = cytotoxicity, most hits filed as inhibitors; actives 4.3% (n = 94,000); also: nearly all actives have a fitted effect of over 55% in size
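NIH 3T3 cells at 400 cells/well received 23 nL of compound by pintool and were incubated 48 or 72 h at 37 °C. Viability was read as ATP-coupled CellTiter-Glo luminescence.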
Numbers without * were called inactive; i = inactive; ? = inconclusive; / = no result shown; [ ] = another dose, or the depositor's remark. Hits are enriched below; roughly 7.2% of the tested compounds scored in any of these assays. Unless noted, calls follow the shape of the dose curve; as a rule, active = well fitted curve in the direction sought with a large enough effect; inconclusive = small, poorly fitted or top-dose-only effect, or another doubt; inactive = no such curve, though single readings can be large; an effect the other way counts as inactive or inconclusive. Unless noted, % is scaled to controls: 0 for no effect and ±100 for the full control effect; potency is read from the fitted curve at half-maximal effect.

SMILES	HEK293 tox	hNpr1 antagonist	SNCA viab count	Luciferase inh	SNCA expr inhib	3T3 cytotox
Cc1ccccc1CNC(=O)c1nn(CC2CC2)c2c1CNCC2	?	/	5%	/	-12%	?
Cc1nc(CN2C(=O)OC3(CCN(C(=O)c4scnc4C)CC3)C2(C)c2ccccc2)cs1 (stereo unspecified)	-14%	-1%	8%	i	7%	28µM*
COc1ccc(-c2noc([C@@H]3C[C@H](NCc4ccc(S(C)(=O)=O)cc4)CN3C)n2)cc1	?	?	-17%	45µM*	155%	-29%
CCc1noc(-c2cn(C3CCN(C(=O)C(C)c4ccccc4)CC3)nn2)n1 (stereo unspecified)	-24%	2%	-8%	i	13%	-25%
COc1cccc(-c2noc(Nc3cc(C)cc(C)c3)n2)c1OC	?	-19%	1%	20µM*	38%	?
COc1ccccc1CN1CCOc2cc([S+](=O)([O-])N(C)C)ccc2C1	89µM*	-7%[70.6 µM]	-10%[87.6 µM]	i	-21%[87.6 µM]	?
CC1C2=CC(=O)OC2(O)CC2C1C(O)CC1C(C)(CO)CCCC21C (stereo unspecified)	/	/	-1%	/	/	/
C[C@@H](NC(=O)c1ccccn1)c1onc(-c2ccc(F)cc2)c1C(=O)O	0%[172 µM]	7%[70.6 µM]	5%[87.6 µM]	i	-24%[87.6 µM]	-3%[138 µM]
COc1cccc(-c2cccc(CN)c2)c1	-26%[172 µM]	/	6%[87.6 µM]	/	33%[87.6 µM]	?
CC(C)(C)c1cc(C[C@@H]2C[C@H](NS(=O)(=O)c3ccccc3)C2(C)C)no1	71µM*	-1%[70.6 µM]	-3%[87.6 µM]	i	-25%[87.6 µM]	?
Fc1ccc(CN2CCOC[C@H]2c2ncc(-c3ccc(Cl)s3)[nH]2)cc1	79µM*	?	-4%[87.6 µM]	i	?	?
CCc1nc2c(c(-c3ccc(O)cc3)n1)CN(Cc1cccc3ccccc13)CC2	89µM*	-21%	2%	i	-18%	?
N#Cc1cccc(CN2CC[C@H](c3nc4ccccc4[nH]3)C2)c1	50µM*	-23%[70.6 µM]	-13%[87.6 µM]	i	?	56µM*
O=C(NCCc1ccccn1)[C@@H]1C[C@@H](c2ccc(F)cc2)N(CCOc2ccccc2)C1	?	1%[70.6 µM]	-6%[87.6 µM]	i	11%[87.6 µM]	?
O=C(NC1CCCC1)c1ccc2c(c1)N(S(=O)(=O)c1ccccc1)CC2	?	-2%	-4%	i	-8%	?
Cc1ccc(-c2cc3c(=O)n(CCNC(=O)c4ccc[nH]c4=O)ccn3n2)cc1C	-7%	-14%	-14%	7.9µM*	-10%	-17%
Cc1noc(C)c1[S+](=O)([O-])N1CCC2(C1)C(=O)N(CCc1ccccc1)c1ccccc12 (stereo unspecified)	?	-7%	14%	i	?	?
CN(C)c1cccc(C(=O)NC2CCCN(c3cc(-c4ccccc4)[nH]n3)C2)c1 (stereo unspecified)	?	-11%	-18%	35µM*	106%	?
COc1ccc(C(=O)Nc2ncc(-c3cccc(N(C)C)c3)c3c2OCC3)cc1	100µM*	?	-11%[87.6 µM]	?	3%[87.6 µM]	?
CC1(CNc2ccccc2)COc2ccc(C(=O)NCc3ccc(F)cc3)cc2N1 (stereo unspecified)	71µM*	-19%[70.6 µM]	?	i	-28%[87.6 µM]	45µM*
COc1ccc(C(=O)N2CCC(n3c(C)cnc3-c3ccncc3)C2)c(OC)c1 (stereo unspecified)	-3%	/	-3%	/	-8%	-15%
COc1ccc(C2C(=O)N(C3CCCCC3)CC(=O)N2CCC2=CCCCC2)cc1 (stereo unspecified)	/	/	?	/	22µM*	/
O=C(NC[C@H]1OC[C@@H](NC2CCC2)[C@@H]1O)c1ccncc1	i	3%[70.6 µM]	2%[87.6 µM]	i	16%[87.6 µM]	i
COc1ccccc1-c1[nH]ncc1CN1CCn2nnc(CCC(=O)N3CCCC3)c2C1	-2%	13%	8%	i	-30%	-3%
COc1ccccc1-c1cccc(CN2CCCC(C(=O)N(C)C)C2)c1 (stereo unspecified)	?	/	9%[87.6 µM]	/	3%[87.6 µM]	?
SMILES	HEK293 tox	hNpr1 antagonist	SNCA viab count	Luciferase inh	SNCA expr inhib	3T3 cytotox
Cc1noc(C)c1[S+](=O)([O-])N1CCCC2(CC(c3cccc(C(F)(F)F)c3)=NO2)C1 (stereo unspecified)	35µM*	-15%	-10%	i	-20%	-13%
CCOCCc1nc(C2CCOC2)nn1C1CCCCC1 (stereo unspecified)	-5%	3%	2%	i	-20%	i
CC1Oc2ccc(NS(=O)(=O)c3cccc(Cl)c3)cc2CN(Cc2ccccc2Cl)C1=O (stereo unspecified)	?	-24%	-9%	i	8%	22µM*
Cc1nn(-c2ccccc2)c2c1C(C)N(C1CN(C(=O)c3ccc(Cl)cc3)C1)C2=O (stereo unspecified)	-27%	/	/	/	/	-12%
Oc1ccccc1CN1C[C@H](O)C[C@H]1c1nc(-c2ccccc2)no1	?	0%[70.6 µM]	2%[87.6 µM]	i	57%[87.6 µM]	?
O=[S+]1([O-])NCC2(CCN(Cc3ccccc3)C2)Nc2ccccc21 (stereo unspecified)	-4%	32%	-2%	i	13%	-18%
CCC(=O)N1CCC2(CC1)CC(N(Cc1ccccc1)C1CC1)CCO2 (stereo unspecified)	-28%	-11%	-2%	i	-16%	2%
O=C(C1CCCN(c2nccc(Nc3ccccc3F)n2)C1)N1CCN(c2ncccn2)CC1 (stereo unspecified)	?	/	-6%[12.5 µM]	/	-10%	?
Cn1cccc1CN1CCC(Oc2ccccc2-c2nc(-c3ccncc3)no2)C1 (stereo unspecified)	?	/	-18%	/	85%	40µM*
COCCNc1ncc(-c2ccc(NC(C)=O)cc2)c2c1OCC2	?	5%[70.6 µM]	-1%[87.6 µM]	i	24%[87.6 µM]	?
CC(C)(Oc1nn(CCOc2ccccc2)c2ccccc12)C(=O)Nc1cccnc1	?	-21%[70.6 µM]	-11%[87.6 µM]	i	?	?
Cc1ccc(N2CCN(C(=O)c3noc(-c4ccc(F)cc4)n3)CC2)c(C)c1	?	0%	24%	i	11%	-23%
O=C1O[C@@H]2CN(S(=O)(=O)N3CCCC3)C[C@@H]2N1CCCc1ccc(F)cc1	-24%	2%	?	i	?	-6%
COC(=O)c1cccc(C(=O)N[C@H]2CO[C@H]3[C@@H]2OC[C@H]3OC(=O)Nc2ccc(Oc3ccccc3)cc2)c1	10µM*	-20%	0%	i	?	-9%
CCCN1CCCCC12Cc1ccccc1CN(C(=O)c1c(C)noc1C)C2 (stereo unspecified)	?	/	-1%	/	2%	32µM*
O=C(NCc1ccccn1)c1ccc(-c2ccc(N3CCCCC3)nc2)cc1	22µM*	-26%	-5%	?	55%	?
CCOC(=O)C1CCN(C(=O)C2CCCN(c3cnn(C)c(=O)c3)C2)CC1 (stereo unspecified)	-14%	-6%	-3%	i	28%	-20%

Source: PubChem BioAssay
